# Measured values taken from PubChem BioAssay (NCI).
# This is part of a sample that, as a whole, favours compounds with a hit. Of some 83,000 tested, about 20% had one in any assay.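 Negative percent growth values reflect cell death: -40 means 40% of the cells present at the start died, and -100 means all died.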 A number with no mark means an inactive call. Active and inactive are the calls of the source. Rule for the calls: active = growth percent below 10; inactive = the rest.
# Tests used:
# Assay in all cases: NCI-60 one-dose screen, 48 h (100 = growth as untreated, 0 = no growth, -100 = all killed)
# Details in all cases: 10 µM unless noted
# T-47D breast = tested on: T-47D breast
# BT-549 breast = tested on: BT-549 breast
# SW-620 colon = tested on: SW-620 colon
# MCF7 breast = tested on: MCF7 breast
# HCT-116 colon = tested on: HCT-116 colon
# HCC-2998 colon = tested on: HCC-2998 colon
# KM12 colon = tested on: KM12 colon
# MDA-MB-435 melanoma = tested on: MDA-MB-435 melanoma
Compound,growth (T-47D breast),growth (BT-549 breast),growth (SW-620 colon),growth (MCF7 breast),growth (HCT-116 colon),growth (HCC-2998 colon),growth (KM12 colon),growth (MDA-MB-435 melanoma)
O=C(Nc1ccc(-c2nc(-c3cccc(O)c3)c(-c3ccnc(Br)c3)[nH]2)cc1)c1ccccc1,-6.8% (active),40.6%,10.5%,0.42% (active),18.1%,26.3%,12.9%,–
CN(C)C(=O)c1ccccc1-n1cnc2ccccc2c1=O,99.2%,117%,102%,96.4%,100%,99.9%,101%,–
CCN1C(=O)N(CC)C2SC(N/N=C/c3ccc(OC)cc3)=NC21 (stereo unspecified),80.9%,18.9%,20.2%,15.2%,6.83% (active),13.5%,13.9%,–
COc1ccc(N2C(=O)c3cc(OC)c(OC)cc3NC2SCc2ccccc2)cc1 (stereo unspecified),98.5%,106%,114%,96.3%,100%,121%,108%,–
O=C(Cn1cc(CN2C(=O)c3ccc([N+](=O)[O-])cc3C2=O)nn1)Nc1ccc(F)cc1Cl,95.4%,92.4%,99.6%,93.3%,102%,100%,105%,–
CN(c1ccc(Cl)cc1)S(=O)(=O)c1ccc(-c2cnc(C3CC3)o2)cc1,58.9%,35.1%,25.8%,15%,10.6%,22.7%,8.94% (active),–
C#C[C@]1(O)CC[C@H]2[C@@H]3CC=C4c5sc(-c6cccc(F)c6)nc5CC[C@]4(C)[C@H]3CC[C@@]21C,65.4%,96.3%,89.7%,66.7%,80.6%,85.2%,75.6%,–
O=S(=O)(NC1CC2CCC1C2)c1ccc2c(c1)C(=NO)c1cc(S(=O)(=O)NC3CC4CCC3C4)ccc1-2 (stereo unspecified),-0.508% (active),31.7%,-63.4% (active),25.3%,20.3%,38.9%,45.9%,–
C#C[C@]1(O)CC[C@H]2[C@@H]3CC=C4c5sc(-c6ccccn6)nc5CC[C@]4(C)[C@H]3CC[C@@]21C,85.3%,59.8%,74.2%,49.3%,62%,92.5%,85.7%,–
O=C(C[n+]1ccnc2ccccc21)c1ccc(O)c(O)c1,45%,51.7%,24%,12.5%,7.08% (active),81.2%,82.3%,–
CC(=O)Nc1ccc(NC(=O)Nc2cccc(-c3nc(-c4ccc(NC(=O)c5cccs5)cc4Cl)no3)c2)cc1C(F)(F)F,-59.4% (active),-26.7% (active),-51.3% (active),-58.1% (active),-22.2% (active),-65.1% (active),-50.1% (active),–
CC(=O)Nc1ccc(NC(=O)Nc2cccc(-c3nc(-c4ccc(NC(=O)c5cccnc5)cc4Cl)no3)c2)cc1C(F)(F)F,-43.7% (active),-29.9% (active),-62.8% (active),-61.3% (active),-47.4% (active),-77.6% (active),-46.2% (active),–
O=C(N/N=C\c1ccc(Cl)cc1)c1ccc2nc(-c3ccc(Br)cc3)[nH]c2c1,0.0838% (active),97.7%,-49.3% (active),-33.2% (active),-86.8% (active),-42.5% (active),-23.2% (active),–
Brc1cccc(/C=N/Nc2nc(N/N=C/c3cccc(Br)c3)nc(N3CCOCC3)n2)c1,56.4%,52.7%,24.7%,–,21.2%,31.5%,30.3%,–
O=C(NCCCCCCNC(=O)c1c2c(nc3ccccc13)-c1cccnc1SC2)c1c2c(nc3ccccc13)-c1cccnc1SC2,79.7%,–,39.2%,76.1%,66.3%,44.6%,74.7%,56.8%
Cn1cc(-c2nnc(N)nc2-c2cn(C)c3ccc(F)cc23)c2cc(F)ccc21,69.1%,99.8%,102%,87.2%,92.7%,104%,90.8%,–
